High-throughput results: PubChem BioAssay, several laboratories
A selection: hits, their analogues and other compounds. The true share with any hit is near 1.6%.
Yeast superoxide: lowers age-related superoxide in aged yeast cells | S. cerevisiae aged cells, superoxide DHE fluorescence; hits give low values | superoxide response (% of plate mean), % at 10 µM | 330,000 tested, 0.18% active;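 active means superoxide response under a set limit, about three screen SD below normal, cut at about 65% in these data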;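 further: yeast aged for seven days with compound at 30 °C before DHE staining; 100% = average MFI of all compound-treated wells on the plate with controls excluded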
Efflux pump mplx: antifungal efflux pump inhibition, Nile Red retention | inhibition, % at 10 µM | S. cerevisiae Candida pump triplex | 330,000 tested, 0.44% active;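 active means plate passing quality check with inhibition over a set limit, or well fluorescence over plate mean plus 4 SD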;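 further: Nile Red retained in pooled yeast measured as flow cytometry median fluorescence; 0% = buffer negative control and 100% = Enniatin B positive control; higher means more Nile Red kept so more efflux inhibition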
GRK2 aptamer HTS: human GRK2 inhibition via aptamer displacement. P25098. bead flow cytometry, FAM-aptamer displacement from GRK2. inhibition of aptamer binding, % at 10 µM. 330,000 tested, 0.59% active. AID 488847;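 active means inhibition of aptamer binding above 40%, roughly 3 SD of noise, on plates passing a quality check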;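 further: median bead fluorescence of bound FAM aptamer so fluorescent compounds give negative values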
Target sequence (P25098 whole entry, looked up): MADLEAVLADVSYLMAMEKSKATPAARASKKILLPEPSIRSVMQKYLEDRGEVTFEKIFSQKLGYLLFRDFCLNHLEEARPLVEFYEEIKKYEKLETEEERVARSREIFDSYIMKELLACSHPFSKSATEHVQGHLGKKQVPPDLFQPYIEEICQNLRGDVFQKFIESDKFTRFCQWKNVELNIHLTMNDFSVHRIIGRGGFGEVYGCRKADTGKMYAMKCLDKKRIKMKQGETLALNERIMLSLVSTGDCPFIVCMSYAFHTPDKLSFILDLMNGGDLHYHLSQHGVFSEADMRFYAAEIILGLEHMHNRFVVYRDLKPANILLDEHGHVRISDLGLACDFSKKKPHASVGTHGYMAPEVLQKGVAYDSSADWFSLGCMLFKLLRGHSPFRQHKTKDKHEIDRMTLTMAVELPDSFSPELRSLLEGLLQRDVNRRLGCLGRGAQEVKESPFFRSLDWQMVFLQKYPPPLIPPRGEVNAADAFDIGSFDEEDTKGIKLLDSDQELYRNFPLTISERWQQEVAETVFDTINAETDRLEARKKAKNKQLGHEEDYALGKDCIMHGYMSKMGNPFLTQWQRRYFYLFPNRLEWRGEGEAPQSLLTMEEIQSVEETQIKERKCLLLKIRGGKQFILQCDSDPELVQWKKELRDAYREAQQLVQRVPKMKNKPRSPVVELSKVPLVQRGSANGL
ATG4B inh: blocks human ATG4B protease cleavage of LC3 substrate | inhibition, % at 8.33 µM | 340,000 tested, 0.51% active | ATG4B cleavage of LC3-PLA2, NBD-HPC fluorescence, 1 h; in the data active means inhibition above about 40%
GRK2 inh confirm: confirmation of human GRK2 inhibitors displacing RNA aptamer. shares compounds with GRK2 aptamer HTS. bead-bound GRK2, FAM-aptamer displacement, flow cytometry. aptamer displacement, % at 10 µM. 2,000 tested, 4% active. AID 504451;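 active means aptamer displacement above 40%, near three times the noise of non-fluorescent compounds, on plates passing quality checks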;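 further: negative values mostly reflect intrinsic compound fluorescence rather than true enhancement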
Aptamer quench: fluorescent aptamer quenching in GRK2 counter-screen dose response | shares compounds with GRK2 aptamer HTS | Fluorescent RNA aptamer beads, flow cytometry; hits give high values | fluorescence change (kMESF span), kMESF (no concentration beside the values) | 110 tested, under 10 active | AID 504521;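 active means compounds whose bead fluorescence drops by more than 37 kMESF across the dose range, marking them as dye quenchers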
FAM quench CP1: counter-screen for GRK2 aptamer inhibitors: fluorescent aptamer quenchers. shares compounds with GRK2 aptamer HTS. Carboxyfluorescein RNA aptamer on beads, flow cytometry quenching; hits give low values. fluorescence response (% of DMSO), % at 10 µM. 2,000 tested, under 10 active. AID 504580;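 active means compounds that quench the bead-bound fluorescent RNA probe, cutting fluorescence to under half of the solvent control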;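 further: counterscreen run without GRK2 so only probe quenching by compound is measured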
GRK2 CP2: confirmation of human GRK2 inhibitors binding RNA aptamer site; shares compounds with GRK2 aptamer HTS; bead-bound GRK2, FAM-aptamer displacement, flow cytometry; inhibition of aptamer binding, % at 10 µM; 360 tested, under 10 active;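 active means inhibition of aptamer binding above 40%, about triple the noise seen with nonglowing compounds, on plates passing quality control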;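 further: negative values mostly come from compounds that fluoresce themselves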
FAM quench CP2: counter-screen for GRK2 binding hits: quenchers of fluorescent RNA aptamer; shares compounds with GRK2 aptamer HTS; carboxyfluorescein RNA aptamer beads, flow cytometry quenching; hits give low values; fluorescence response vs DMSO, % at 10 µM; 360 tested, under 10 active;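 active means response vs DMSO under 50%, meaning signal dropped by over half, treated as fluorescence quencher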;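 further: labelled aptamer on streptavidin beads without GRK2 as a quench counter-screen; 100% = bead fluorescence of DMSO wells and lower means quenching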
* marks the source's active call; other numbers are inactive results.

Screening O=C(CSc1nnc(CNC(=O)c2ccccc2)o1)NCCc1ccccc1 returned Yeast superoxide 104, Efflux pump mplx 0, GRK2 aptamer HTS 0 and ATG4B inh 1.
For Cc1cc(C)n2nc(SCC(=O)c3c(N)n(CC(C)C)c(=O)n(C)c3=O)nc2n1 the results were Yeast superoxide 104, Efflux pump mplx 0, GRK2 aptamer HTS 72*, ATG4B inh -8, GRK2 inh confirm -3 and FAM quench CP1 101.
`COc1ccc(S(=O)(=O)N2CCN(C(=O)c3cc4c(s3)CCC4)CC2)cc1` gave Yeast superoxide 119, Efflux pump mplx 0, GRK2 aptamer HTS 82*, ATG4B inh -4, GRK2 inh confirm 25 and FAM quench CP1 109.
CCOc1ccc(NC(=O)CN(C)C(=O)c2cc(C)nc3ccccc23)cc1OCC was read as Yeast superoxide 74, Efflux pump mplx 0, GRK2 aptamer HTS 3 and ATG4B inh 1.
Screening COc1ccc(OC)c(NC(=O)COC(=O)c2c3c(nc4ccccc24)CCCC3)c1 returned Yeast superoxide 121, Efflux pump mplx 0, GRK2 aptamer HTS 73*, ATG4B inh -5, GRK2 inh confirm 2 and FAM quench CP1 97.
Screening O=C(Cc1cccc(C(F)(F)F)c1)NCc1cccc(Cl)c1 returned Yeast superoxide 95, Efflux pump mplx 0, GRK2 aptamer HTS 4 and ATG4B inh -1.
`Cc1ccc(F)cc1NC(=O)CSc1nnc(CNC(=O)c2ccco2)n1C` gave Yeast superoxide 97, Efflux pump mplx 0, GRK2 aptamer HTS 70*, ATG4B inh -10, GRK2 inh confirm 0 and FAM quench CP1 98.
For Cc1cc2cc(CNC(=O)Nc3cccc(Cl)c3)ccc2n1C the results were Yeast superoxide 101, Efflux pump mplx 0, GRK2 aptamer HTS 44*, ATG4B inh 4, GRK2 inh confirm -11 and FAM quench CP1 99.
For C=CCn1c(=S)[nH]c2scc(-c3ccc(C)o3)c2c1=O the results were Yeast superoxide 79, Efflux pump mplx 0, GRK2 aptamer HTS 4 and ATG4B inh -8.
Screening COCCN1C(=O)N[C@@H](c2cccc(F)c2)C(C(C)=O)=C1C returned Yeast superoxide 106, Efflux pump mplx 0, GRK2 aptamer HTS 5 and ATG4B inh -7.
For CN(C)/C=C/C(=O)c1ncc(C(F)(F)F)cc1Cl the results were Yeast superoxide 83, Efflux pump mplx 0, GRK2 aptamer HTS 0 and ATG4B inh 0.
For CCC(C(=O)NCC1CCCO1)N(Cc1ccc(F)cc1)C(=O)CNS(=O)(=O)c1ccccc1 (configuration not stated) the results were Yeast superoxide 101, Efflux pump mplx 0, GRK2 aptamer HTS 78*, ATG4B inh 7, GRK2 inh confirm -3 and FAM quench CP1 106.
`CC(C)(C)OC(=O)N1CCC(c2c(C(=O)O)cnn2-c2ccc(Cl)cc2)CC1` gave Yeast superoxide 102, Efflux pump mplx 0, GRK2 aptamer HTS 1 and ATG4B inh 6.
Screening Cc1ccc2[nH]c3c(=O)n(CC(=O)NCCCN4CCN(c5ccc(F)cc5)CC4)ncc3c2c1 returned Yeast superoxide 86, Efflux pump mplx 0, GRK2 aptamer HTS 45*, ATG4B inh 1, GRK2 inh confirm 24 and FAM quench CP1 98.
For Cc1c(Br)c([N+](=O)[O-])nn1CCCC(=O)Nc1sc2c(c1C#N)CCC2 the results were Yeast superoxide 96, Efflux pump mplx 0, GRK2 aptamer HTS 3 and ATG4B inh 30.
`CCc1nnc(NC(=O)[C@@H](NS(=O)(=O)c2ccc3c(c2)OCCO3)C(C)C)s1` gave ATG4B inh -4.
For CC1(C)CC(NC(=O)Cc2ccccc2)CC(C)(C)N1 the results were Yeast superoxide 98, Efflux pump mplx 0, GRK2 aptamer HTS 0 and ATG4B inh 9.
CCOc1ccccc1C1NC(=O)c2ccccc2O1 (configuration not stated) was read as Yeast superoxide 103, Efflux pump mplx 0, GRK2 aptamer HTS 1 and ATG4B inh 1.
Screening Cc1cc(C(=O)N/N=C/c2cccs2)n[nH]1 returned Yeast superoxide 101, Efflux pump mplx 0, GRK2 aptamer HTS 2 and ATG4B inh 3.
`COc1ccc(S(=O)(=O)Nc2ccc(CC#N)cc2)cc1` gave Yeast superoxide 103, Efflux pump mplx 0, GRK2 aptamer HTS 3 and ATG4B inh -9.
For Cc1ccc(-c2nn3c(-c4ccco4)nnc3c3ccccc23)cc1S(=O)(=O)NCC1CCCO1 (configuration not stated) the results were Yeast superoxide 123, Efflux pump mplx 0, GRK2 aptamer HTS 0 and ATG4B inh -11.
`CCN(CC)C(=O)c1ncn(C)c1C(=O)N(CC)CC` gave Yeast superoxide 82, Efflux pump mplx 0, GRK2 aptamer HTS 2 and ATG4B inh 3.
`CCN1CCN(C(=O)c2ccc3c(c2)c(C)c(C)n3Cc2ccccc2)CC1` gave Yeast superoxide 99, Efflux pump mplx 0, GRK2 aptamer HTS 0 and ATG4B inh -1.
For Fc1ccc(-c2cn(-c3ccccc3)c3[n+]2CCS3)cc1 the results were Yeast superoxide 90, Efflux pump mplx 0, GRK2 aptamer HTS 43*, ATG4B inh 3, GRK2 inh confirm 0 and FAM quench CP1 96.
Cc1cc(NC(=O)CCS(=O)(=O)c2ccc3c(c2)NC(=O)C(C)S3)ccc1Br (configuration not stated) was read as Yeast superoxide 138, Efflux pump mplx 0, GRK2 aptamer HTS 3, ATG4B inh -16, GRK2 CP2 19 and FAM quench CP2 102.
Screening CCOc1ccccc1N(C)C(=O)c1ccc2c(=O)n3c(nc2c1)CCCCC3 returned Yeast superoxide 120, Efflux pump mplx 0, GRK2 aptamer HTS 1 and ATG4B inh 6.
CCOc1ccc(Oc2ccc(NC(=O)[C@@H](NC(N)=O)[C@@H](C)CC)cc2)cc1 was read as Yeast superoxide 111, Efflux pump mplx 0, GRK2 aptamer HTS 96*, ATG4B inh -6, GRK2 inh confirm 6 and FAM quench CP1 98.
For CN(C)CCCn1c(SCc2c(Cl)cccc2Cl)nnc1-c1ccncc1 the results were Yeast superoxide 96, Efflux pump mplx 0, GRK2 aptamer HTS 44*, ATG4B inh -4, GRK2 CP2 2 and FAM quench CP2 99.
